According to PubChem BioAssay:
Records with an inconclusive call do not appear. Active and inactive are the calls of the source. Cut-off read from the data, not from the text of the source, unless noted: active = inhibition above about 80%; inactive = the rest.

How the values were obtained:
[1] = viability loss in pontine glioma line – cell-based, SU-DIPG-XVII, MIPE5.0, CellTiter-Glo, qHTS, dose response (AID 1347060; cut-off not given, nearly all actives have AC50 up to about 26 µM;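 for AC50: cells exposed to compound for 48 hours before viability readout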); settings: CellTiter-Glo ATP luminescence
[2] = viability loss in pontine glioma line – cell-based, SU-DIPG-XIII, MIPE5.0, CellTiter-Glo, qHTS, dose response (AID 1347064; cut-off not given, nearly all actives have AC50 up to about 23 µM;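 for AC50: cells exposed to compound for 48 hours before the viability read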); settings: CellTiter-Glo ATP luminescence
[3] = viability loss in pontine glioma line – cell-based, SU-DIPG-XXV, MIPE5.0, CellTiter-Glo, qHTS, dose response (AID 1347065; cut-off not given, nearly all actives have AC50 up to about 26 µM;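 note: cells exposed to compound for 48 hours before ATP readout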); settings: CellTiter-Glo ATP luminescence
[4] = JHH-DIPG-1 glioma cell viability, MIPE5.0 library, CellTiter-Glo luminescence, qHTS (AID 1347067; cut-off not given, nearly all actives have AC50 up to about 26 µM;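 note: cells exposed to compound for 48 hours before readout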); settings: JHH-DIPG-1 glioma viability, CellTiter-Glo ATP luminescence
[5] = growth inhibition of DIPG cells – cell-based, MIPE5.0 library, qHTS (AID 1347068; cut-off not given, nearly all actives have IC50 up to about 30 µM;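 for IC50: cells exposed to compound for 48 hours before viability readout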); settings: SU-DIPG-XXV viability
[6] = growth inhibition, single agent or in combination, cell-based, chromothripsis tumors, cisplatin or BGB combos (AID 1671449); settings: LFS_MB_P medulloblastoma cells;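 note: cells exposed for 96 hours; 0% = vehicle DMSO and 100% = killing by high DMSO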
[7] = growth inhibition, single agent and combos, cell-based, chromothripsis tumors, cisplatin or BGB combos (AID 1671450); settings: HDN33 neuroblastoma cells, stronger effect = higher value;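 note: cells exposed to compound for four days; 0% = vehicle DMSO and 100% = cell killing by high DMSO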
[8] = growth inhibition, single agents and combos, ICB984, cell-based, cisplatin or BGB combos, synergistic combos for chromothripsis tumors (AID 1671451; call rule not given here;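 note: cells exposed for 96 hours before readout; 0% = vehicle DMSO and 100% = killing by high DMSO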); settings: ICB984 medulloblastoma cells, drug combinations, stronger effect = higher value
[9] = growth inhibition, single agents and combos, LFS_MB_1R, cell-based, cisplatin or BGB combos, synergistic combos for chromothripsis tumors (AID 1671452); settings: LFS_MB_1R medulloblastoma cells, stronger effect = higher value;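 note: cells exposed for 96 hours before readout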
[10] = growth inhibition, single agents and combos, HTB85, cell-based, BGB or cisplatin IC20 combos, synergistic combos for chromothripsis tumors (AID 1671453); settings: HTB85 osteosarcoma cells, drug combinations, stronger effect = higher value;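 note: cells exposed for 96 hours before readout; 0% = vehicle DMSO and 100% = high DMSO killing control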
[11] = growth inhibition, single agents and combos, CRL2098, cell-based, BGB or cisplatin IC20 combos, synergistic combos for chromothripsis tumors (AID 1671454); settings: CRL2098 osteosarcoma cells, drug combinations, stronger effect = higher value;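 note: cells exposed for 96 h before readout; 0% = vehicle DMSO and 100% = killing by high DMSO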
[12] = growth inhibition, single agents and combos, HD-MB03, cell-based, BGB or cisplatin IC20 combos, synergistic combos for chromothripsis tumors (AID 1671455; in the data active = inhibition above about 83%;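 note: 0% = vehicle DMSO and 100% = high DMSO as cytotoxic control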); settings: HD-MB03 medulloblastoma cells, stronger effect = higher value
[13] = growth inhibition, single agents and combos, UWB1.289, cell-based, BGB or cisplatin combos, synergistic combos for chromothripsis tumors (AID 1671456); settings: UWB1.289 ovarian carcinoma cells, stronger effect = higher value;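 note: cells exposed to compound for four days; 0% = vehicle DMSO and 100% = killing by high DMSO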
[14] = growth inhibition, MDA-MB-436, cell-based, BGB or cisplatin combos, synergistic combos for chromothripsis tumors (AID 1671458; call rule not given here;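 note: cells exposed for 96 hours; 0% = vehicle DMSO and 100% = killing by high DMSO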); settings: MDA-MB-436 breast carcinoma growth inhibition, drug combinations, stronger effect = higher value
[15] = BT084 cell growth, single and combined drugs, ICGC_MB145, cisplatin and BGB IC40 combos (AID 1671461); settings: BT084 medulloblastoma cells, drug combinations, stronger effect = higher value;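 note: cells exposed to drugs for 96 hours; 0% = vehicle DMSO and 100% = high DMSO full killing control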
[16] = RCMB18 cell growth, single agent and combined, cisplatin and BGB IC40 combos (AID 1671462); settings: RCMB18 medulloblastoma cells, stronger effect = higher value;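 note: cells exposed to compound for four days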
[17] = CRL1545 cell growth, single agent and combined, cisplatin and BGB IC20 combos (AID 1671464); settings: CRL1545 osteosarcoma cells, stronger effect = higher value;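 note: cells exposed to compound for 96 hours before readout; 0% = vehicle DMSO and 100% = high DMSO killing control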
[18] = viability loss with induced miR-34 in A549 – imaging, A549 dox-inducible miR-34, nuclei and caspase counts, primary screen (AID 1347080;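 active = compounds whose cell count with miR-34 switched on is under 0.7 times the count with it off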); settings: A549 miR-34 inducible, Hoechst nuclei count, 48 h
[19] = MELAS cybrid and Rieske KO viability enhancers – cell-based, MELAS cybrids, Rieske KO mouse fibroblasts, CellTiter-Glo, primary screen (AID 1508586;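 active = mean z-score across replicates of 1.96 or higher in either the MELAS or the Rieske mutant cell line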;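 note: z relative to plate mean and SD of compound and empty wells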); settings: low glucose
[20] = measured here: combination with BGB IC40, at 0.05 µM
[21] = measured here: with BGB IC20 combination, at 0.5 µM
[22] = measured here: with cisplatin IC20 combination, at 0.5 µM
[23] = measured here: combination with cisplatin, at 0.5 µM

C=C1[C@H](CO)[C@@H](O)C[C@@H]1n1cnc2c(=O)[nH]c(N)nc21
outcome [1]: inactive | outcome [2]: inactive | outcome [3]: inactive | outcome [4]: inactive | outcome [5]: inactive | inhibition ([6]; at 0.5 µM, stronger effect = higher value): -21.8% (inactive) | inhibition ([6]; measured here: combination with BGB IC20, at 0.005 µM): 5.29% | inhibition ([6]; measured here: combination with BGB IC40, at 0.005 µM): 73.1% | inhibition [6, 20]: 2.38% | inhibition ([6]; measured here: combination with cisplatin, at 0.5 µM, stronger effect = higher value): -17.3% | inhibition ([6]; measured here: combination with cisplatin, at 5 µM, stronger effect = higher value): -13.1% | inhibition ([7]; BGB combo, at 5 µM): -36.2% | inhibition ([7]; at 0.5 µM): -7.93% (inactive) | inhibition ([7]; cisplatin combo, at 5 µM): -16.1% | inhibition [7, 21]: -13.1% | inhibition [7, 22]: -0.869% | inhibition ([7]; single agent, at 5 µM): -23.6% | inhibition ([8]; BGB IC20 combo, at 0.005 µM): -16% | inhibition ([8]; BGB IC40 combo, at 0.005 µM): -1.32% | inhibition ([8]; BGB IC40 combo, at 0.05 µM): -29.5% | inhibition ([8]; at 0.5 µM): -11.2% (inactive) | inhibition ([8]; cisplatin combo, at 0.05 µM): -36.2% | inhibition ([8]; cisplatin combo, at 0.5 µM): -7.79% | inhibition ([8]; cisplatin combo, at 5 µM): -2.87% | inhibition ([8]; measured here: 5 uM single agent, at 5 µM): -12.5% | inhibition ([9]; at 0.5 µM): -2.98% (inactive) | inhibition [9, 20]: -6.72% | inhibition [9, 23]: -9.39% | inhibition ([9]; measured here: combination with cisplatin, at 5 µM): 13.9% | inhibition ([10]; at 0.5 µM): -14.3% (inactive) | inhibition ([10]; measured here: with BGB IC20, at 0.5 µM): -14.3% | inhibition ([10]; measured here: with BGB IC20, at 5 µM): -13% | inhibition ([10]; measured here: with cisplatin IC20, at 0.5 µM): -20.6% | inhibition ([10]; measured here: with cisplatin IC20, at 5 µM): -13.2% | inhibition ([10]; single agent, at 5 µM): -13% | inhibition ([11]; at 0.5 µM): -23% (inactive) | inhibition ([11]; measured here: combination with BGB at IC20, at 0.5 µM): -65.5% | inhibition ([11]; measured here: combination with cisplatin at IC20, at 0.5 µM): -29.3% | inhibition ([12]; at 0.5 µM): 0.83% (inactive) | inhibition ([12]; measured here: combo with BGB at IC20, at 0.5 µM): -0.76% | inhibition ([12]; measured here: combo with cisplatin at IC20, at 0.5 µM): -1.27% | inhibition ([13]; at 0.5 µM): -8.13% (inactive) | inhibition ([13]; measured here: inhibition with BGB combination, at 0.05 µM): 1.38% | inhibition ([13]; measured here: inhibition with cisplatin combination, at 0.05 µM): -3.75% | inhibition ([14]; at 0.5 µM): -0.47% (inactive) | inhibition ([14]; measured here: BGB combination, at 0.5 µM): -0.92% | inhibition ([14]; measured here: BGB combination, at 5 µM): -0.668% | inhibition ([14]; measured here: cisplatin combination, at 0.5 µM): 0.06% | inhibition ([14]; measured here: cisplatin combination, at 5 µM): -10.2% | inhibition ([15]; at 0.5 µM): 4.2% (inactive) | inhibition ([15]; cisplatin combination, at 0.5 µM): 2.02% | inhibition ([15]; cisplatin combination, at 5 µM): -20% | inhibition ([15]; measured here: BGB IC40 combination 0.05 uM, at 0.05 µM): -15.2% | inhibition ([15]; single agent, at 5 µM): 6.8% | inhibition ([16]; at 0.5 µM): -7.97% (inactive) | inhibition ([16]; cisplatin combo, at 5 µM): 3.9% | inhibition ([16]; measured here: BGB IC40 combination, at 0.05 µM): -6.21% | inhibition [16, 23]: -17.4% | inhibition ([16]; single agent, at 5 µM): -2.06% | inhibition ([17]; at 0.5 µM): -6.46% (inactive) | inhibition [17, 21]: -39.9% | inhibition [17, 22]: 8.8% | inhibition ([17]; single agent, at 0.05 µM): 4.9% | inhibition ([17]; single agent, at 5 µM): -41.7%

C=CC(=O)Nc1cccc(Nc2nc(Nc3ccc(N4CCN(C(C)=O)CC4)cc3OC)ncc2C(F)(F)F)c1
AC50 [1]: 1.48 µM (active) | AC50 [2]: 1.66 µM (active) | AC50 [3]: 742 nM (active) | AC50 [4]: 1.86 µM (active) | IC50 [5]: 1.32 µM (active) | fold change ([18]; stronger effect = lower value, cell number ratio, induced over uninduced): 0.925 (inactive) | fold change ([18]; measured here: relative caspase fold change +Dox/-Dox): 0.348 | cell count ([18]; measured here: total cells with miR-34 induction, stronger effect = lower value): 2040 | cell count ([18]; measured here: total cells without miR-34 induction): 2210 | z-score ([19]; MELAS cybrid survival, CellTiter-Glo 48 h, stronger effect = higher value): -0.595 (inactive) | z-score ([19]; Rieske KO mouse fibroblast survival, CellTiter-Glo 72 h): 1.83
